# In ChEMBL document CHEMBL4513216, “Probing the Open Global Health Chemical Diversity Library for Multistage-Active Starting Points for Next-Generation Antimalarials” (ACS Infect Dis, 2020):
# Among all 69,000 compounds or so, about 8,600 (12%) showed an effect of 50% or more. For the sample, strong results were picked, then their nearest neighbours and some compounds at random.
# Test system: Plasmodium berghei
# Assay: Screen against P. berghei liver stage (PbLuc), transformed with Luciferase, at 10uM
# Assay type: functional, HepG2
# Conditions: tested at 10 uM
row,Structure (SMILES),INHIBITION [%]
1,Cc1[nH]ccc1C(=O)N[C@H]1CN(CCO)C[C@@H]1C1CC1,9.89
2,CC(C)c1noc(CN(C)C(c2ccc(F)cc2)c2cccnc2)n1 (stereo not drawn),38.6
3,CCN(Cc1ccccc1)Cc1nc2c(cnn2C)c(=O)[nH]1,-51.5
4,Cc1cnc(C(=O)N2C[C@@H]3CC[C@H]2CN(c2cnccn2)C3)cn1,-55.1
5,CN1CCCCC1c1ncc2c(n1)CCN(CCCc1ccccc1)C2 (stereo not drawn),26.8
6,O=C1CC(c2ccc(C(=O)O)cc2)c2c(sc3c2CCCC3)N1 (stereo not drawn),89.3
7,CS(=O)(=O)c1cn[nH]c1C1CCCCN1C(=O)c1ccsc1 (stereo not drawn),-69.5
8,O=C(NCCNc1ccc(C(F)(F)F)cn1)c1ccc(F)cc1Cl,3.73
9,CCn1cc(S(=O)(=O)N(CCc2ccccc2)Cc2ccn(C)n2)cn1,21.425
10,O=C(N1CCCC1)N1Cc2nccn2CC(COc2cccnc2)C1 (stereo not drawn),-21.1
11,FC(F)CNc1cnc(C2CCCN2)cn1 (stereo not drawn),5.15
12,CCc1nnc2ccc(N3CCN(S(=O)(=O)c4ccc(Cl)s4)CC3)nn12,32.3
13,O=C(c1ccc(-c2ccccc2)[nH]c1=O)N1CCN(C2CC2)CC1,32.8
14,COc1cccc(N2CCN(CC(O)c3cc(C)sc3C)CC2)c1 (stereo not drawn),63.1
15,COc1cccc(-n2cc(-c3ccnc(NC(CO)C(C)C)n3)cn2)c1 (stereo not drawn),-40.6
16,O=C(CC1CC2(CCN(CC3CC3)CC2)Oc2ccccc21)NC1CC1 (stereo not drawn),7.5
17,Cc1nccc(C2CN(C(=O)c3cncnc3)C2)n1,-14.2
18,CC(C)N(C)C(=O)C1=NOC2(CCN(C(=O)c3ccncc3)C2)C1 (stereo not drawn),3.47
19,CC(=O)Nc1ccc(CCC2(NC(=O)C3CC3)CCCCC2)cn1,59.2
20,CC1CCCCN1C(=O)COc1nc(C(C)(C)C)no1 (stereo not drawn),-29.2
21,O=C(CO)N1CCc2onc(Cn3cccn3)c2C1,51.2
22,c1cc(-c2nn3c(CN4CCOCC4)nnc3s2)ccn1,26.7
23,O=C(CCc1ccccc1)N1CCC(N2CCNC2=O)CC1,2.61
24,CCn1cc(CNCC(c2ccc(Cl)cc2)n2cccn2)cn1 (stereo not drawn),3.58
25,CN1CCCC1CNC(=O)CCOc1ccc(Br)cc1 (stereo not drawn),22.983

row,Structure (SMILES),INHIBITION [%]
1,O=C(CO[C@@H]1CC[C@H]2[C@H]1OCCN2Cc1ccccn1)N1CCCC1,54.1
2,CN(C)CC(=O)N1CCC2(CC1)COC(COc1ccccn1)C2 (stereo not drawn),35.3
3,COc1ccc(CN2CCO[C@H]3[C@H](OCc4ccncc4)CC[C@@H]32)cc1,90.1
4,c1cnnc(N2CCCC(NCc3ccncc3)C2)c1 (stereo not drawn),30.8
5,Fc1ccc(N2CCCN(Cc3ccc(-c4cc[nH]n4)o3)CC2)cc1,23.7
6,O=c1[nH]c(NCc2cccc(-c3ccccc3)c2)nc2c1CCNC2,21.9
7,Cc1ccc(-c2nnc(CN3CC(n4cc(C)cn4)C3)o2)cc1,-9.72
8,Cc1nnc2ccc(OCCNS(=O)(=O)c3cccs3)nn12,3.13
9,CCNC(=O)c1cn2cc(-c3ccccc3Cl)n(CC3CC3)c(=O)c2n1,73.5
10,O=C(Cc1ccccc1F)N1C[C@@H]2COC[C@]2(COc2cccnc2)C1,39.2
11,CNC(=O)[C@H]1CO[C@H]2CCN(c3ncc(F)cn3)C[C@H]2C1,3.58
12,Clc1ccc(CN2CCOC[C@H](Oc3cccnc3)C2)cc1,-11.1
13,O=C(C1CCOC1)N1C[C@H]2CN(c3ccccc3)C(=O)[C@H]2C1 (stereo partly drawn),52.6
14,Cc1ccoc1C(=O)NC1CCN(Cc2ccccc2F)CC1,44.1
15,COc1ccc(Cl)cc1CC(=O)NS(=O)(=O)c1ccc(C(N)=O)cc1,-18
16,c1cncc(COCc2nnn3c2CN(Cc2ccsc2)CC3)c1,-9.26
17,CCC(CC)C(=O)NCC1(NC(C)c2ccccc2)CCOCC1 (stereo not drawn),59.3
18,O[C@@H]1Cc2ccccc2[C@@H]1Nc1ncccc1F,18
19,CC(=O)N1CCN(CCNC(=O)NC(C)Cn2ccnc2)CC1 (stereo not drawn),43.5
20,CN1CCN(C2COC3(CCN(c4ccc(C#N)cc4)CC3)C2)CC1 (stereo not drawn),39.5
21,COc1cccc(CC2(C(=O)O)CCN(c3ccc(Cl)cn3)CC2)c1,30.8
22,Cc1cnc(CNC(=O)NCc2cccnc2N(C)C)s1,45.8
23,OC(COCc1ccccc1)CSc1nnc2ccccn12 (stereo not drawn),42.6
24,Cc1nc(CN2CCc3ccc(S(N)(=O)=O)cc32)oc1C,-24
25,O=C1NC2(CCN(C(=O)N3CCOCC3)CC2)CC1c1cccnc1 (stereo not drawn),9.34

row,Structure (SMILES),INHIBITION [%]
1,COc1ccc(C)cc1NC(=O)Nc1cnc(N2CCCC2)nc1,45.5
2,O=S(=O)(CCNC1CCc2ncnn2C1)c1ccccc1 (stereo not drawn),20.6
3,CC(C)CNC(=O)CNc1c(NCc2ccco2)c(=O)c1=O,31.3
4,Cc1ncoc1C(=O)N1CCOC(CCCC(C)C)C1 (stereo not drawn),-7.81
5,CN1CCOC(CNCc2coc(-c3cccc(F)c3)n2)C1 (stereo not drawn),57.8
6,CC(C)CCN1C(=O)c2ccc(C(=O)NCCc3c[nH]cn3)cc2C1=O,65.4
7,O=S(=O)(c1cccs1)N1CCN2C[C@H](OCC3CC3)C[C@H]2C1,8.85
8,CN(C)Cc1nn(C)c2c1CCN(C(=O)c1cccnc1)C2,17.4
9,CC(NC(=O)c1ccnn1C)c1ccc(OCC2CC2)c(F)c1 (stereo not drawn),68.2
10,Nc1cc(CCC2CN(Cc3ccc(C(=O)O)cc3)CCO2)ccn1 (stereo not drawn),32.8
11,CC(C)(C)Nc1c(C2CCCN(C(=O)C3CC3)C2)nc2ccccn12 (stereo not drawn),14.05
12,O=C(C1CC1)N1CCc2ccccc2C12CCNCC2,55.4
13,Cc1nc(COc2ccc(CNCC3CN(C)CCO3)cc2)cs1 (stereo not drawn),32.4
14,Cc1cccc(S(=O)(=O)N2C[C@@H]3C[C@H](C(=O)NCC4CC4)[C@H](C2)O3)c1,2.4
15,COCCNc1cc(-c2ccccc2S(N)(=O)=O)c2cc[nH]c2n1,23
16,Cn1cccc1C(=O)NCc1cn2c(n1)CN(CC1CCOCC1)CC2,-4.88
17,CN1[C@H](Cn2cncn2)C[C@@H]2CN(Cc3cccc(C#N)c3)CC[C@@H]21,20.1
18,O=C(c1ccccn1)N1CC(S(=O)(=O)c2ccc(Cl)cc2)C1,-54.7
19,Cc1nnc(CN2CCCC(c3noc(C4CC4)n3)C2)o1 (stereo not drawn),-36.3
20,NC(=O)c1cc(-n2cc(-c3cccc(C(=O)O)c3)cn2)cs1,5.17
21,CN(C)CC1CN(C(=O)NCc2ccccc2)Cc2nccn2C1 (stereo not drawn),13.5
22,CC1CN(Cc2nccn2C)CCN1c1ccc2nncn2n1 (stereo not drawn),57.4
23,Cc1ccc(NCc2cncc3c2CCN(C(=O)C2CC=CC2)C3)nn1,-25
